Screens (PubChem BioAssay)
Compounds with a hit are over-represented: about 10% of the library has one in this group of screens.
HP1b binding inh = HTS for Inhibitors of HP1-beta Chromodomain Interactions with Methylated Histone Tails; AlphaScreen HP1-beta / biotin-H3K9me3 peptide binding; Potency, µM (doses to about 114 µM), inactives show at the top dose activity change, negative = inhibition, actives largely listed as inhibitors; 0.56% of 390,000 active; AID 540317, 2011; note: potency is the fitted concentration of half-maximal effect; nearly all actives have a fitted effect of over 70% in size
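HP1-beta protein (50 nM final) preincubated 30 min at room temperature with biotinylated H3(1-18)K9me3 peptide (50 nM) in PBS pH 7.4, 0.01% Tween-20, then compound added for 30 min. AlphaScreen streptavidin donor/nickel chelate acceptor beads (10 ug/mL final), 30 min dark, luminescence read.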
BAZ2B inh = qHTS Assay for Inhibitors of BAZ2B; Bromodomain adjacent to zinc finger domain protein 2B (Homo sapiens), Q9UIF8; AlphaScreen BAZ2B-H3K14Ac peptide displacement; Potency, µM (titrated, usually from 114 µM), for the others: at the highest dose activity change, negative = inhibition, most hits filed as inhibitors; 4.4% of 360,000 active; AID 504333, 2011; note: potency is the fitted concentration of half-maximal effect; % is set by controls: 0 for no effect and ±100 for the full control effect; nearly all actives have a fitted effect of over 60% in size
Target sequence (Q9UIF8 whole entry, looked up, the tested form may be a part): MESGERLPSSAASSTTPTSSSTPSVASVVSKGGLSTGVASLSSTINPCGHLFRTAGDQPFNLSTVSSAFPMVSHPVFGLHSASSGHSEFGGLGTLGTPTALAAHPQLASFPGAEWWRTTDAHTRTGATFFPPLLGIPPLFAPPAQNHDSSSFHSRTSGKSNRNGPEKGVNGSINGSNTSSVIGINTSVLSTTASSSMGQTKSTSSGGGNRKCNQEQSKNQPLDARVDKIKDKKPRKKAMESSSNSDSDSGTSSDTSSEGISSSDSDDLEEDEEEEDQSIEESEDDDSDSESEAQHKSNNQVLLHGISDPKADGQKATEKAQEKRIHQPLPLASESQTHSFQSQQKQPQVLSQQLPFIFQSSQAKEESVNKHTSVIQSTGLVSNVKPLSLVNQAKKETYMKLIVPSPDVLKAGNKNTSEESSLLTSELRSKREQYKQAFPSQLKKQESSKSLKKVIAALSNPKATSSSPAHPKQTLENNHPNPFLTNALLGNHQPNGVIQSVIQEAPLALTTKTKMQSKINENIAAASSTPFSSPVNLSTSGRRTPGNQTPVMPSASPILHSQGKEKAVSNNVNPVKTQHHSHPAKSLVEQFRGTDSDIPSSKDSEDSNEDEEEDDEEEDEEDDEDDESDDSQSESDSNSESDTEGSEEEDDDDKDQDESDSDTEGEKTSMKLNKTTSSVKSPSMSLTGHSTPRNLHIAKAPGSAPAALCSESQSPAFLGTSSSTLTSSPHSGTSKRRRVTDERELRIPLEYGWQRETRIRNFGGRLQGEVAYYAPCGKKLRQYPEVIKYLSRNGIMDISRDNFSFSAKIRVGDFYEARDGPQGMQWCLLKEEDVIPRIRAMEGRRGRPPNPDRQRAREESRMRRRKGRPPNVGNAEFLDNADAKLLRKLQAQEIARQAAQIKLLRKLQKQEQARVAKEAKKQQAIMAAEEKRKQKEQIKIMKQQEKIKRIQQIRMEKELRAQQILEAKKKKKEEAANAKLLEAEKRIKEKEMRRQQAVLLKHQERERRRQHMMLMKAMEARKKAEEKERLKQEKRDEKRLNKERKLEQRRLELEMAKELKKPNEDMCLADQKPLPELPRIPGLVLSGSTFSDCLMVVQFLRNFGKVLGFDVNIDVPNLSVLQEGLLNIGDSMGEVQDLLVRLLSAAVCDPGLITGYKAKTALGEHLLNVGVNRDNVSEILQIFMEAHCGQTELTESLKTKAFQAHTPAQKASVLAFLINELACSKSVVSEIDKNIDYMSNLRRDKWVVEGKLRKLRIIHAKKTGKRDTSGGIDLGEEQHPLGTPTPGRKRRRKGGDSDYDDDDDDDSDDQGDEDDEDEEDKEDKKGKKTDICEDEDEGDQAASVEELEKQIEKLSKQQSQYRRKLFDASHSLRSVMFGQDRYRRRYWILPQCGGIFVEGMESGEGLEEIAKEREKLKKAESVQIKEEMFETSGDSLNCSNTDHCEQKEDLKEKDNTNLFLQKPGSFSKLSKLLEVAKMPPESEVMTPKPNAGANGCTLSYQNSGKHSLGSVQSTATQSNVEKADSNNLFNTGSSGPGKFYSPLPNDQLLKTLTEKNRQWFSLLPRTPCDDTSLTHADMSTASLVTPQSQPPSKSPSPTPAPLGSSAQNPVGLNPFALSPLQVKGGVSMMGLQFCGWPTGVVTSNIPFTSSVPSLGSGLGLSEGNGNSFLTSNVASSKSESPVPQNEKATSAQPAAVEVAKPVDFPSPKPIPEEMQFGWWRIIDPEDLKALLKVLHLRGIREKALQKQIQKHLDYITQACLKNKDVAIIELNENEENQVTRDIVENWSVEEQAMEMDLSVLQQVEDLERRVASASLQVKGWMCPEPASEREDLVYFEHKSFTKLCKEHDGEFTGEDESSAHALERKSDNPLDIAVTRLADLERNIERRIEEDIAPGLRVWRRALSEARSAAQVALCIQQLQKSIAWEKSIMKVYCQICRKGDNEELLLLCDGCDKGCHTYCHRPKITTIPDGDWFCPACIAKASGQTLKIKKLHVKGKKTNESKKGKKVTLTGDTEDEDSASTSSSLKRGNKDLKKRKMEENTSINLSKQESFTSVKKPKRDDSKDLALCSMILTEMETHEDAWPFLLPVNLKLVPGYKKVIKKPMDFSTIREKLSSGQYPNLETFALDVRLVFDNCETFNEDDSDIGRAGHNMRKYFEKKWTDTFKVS
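BAZ2B (50 nM) with biotin-H3(5-23)K14Ac peptide (50 nM) in PBS pH 7.4, 0.01% Tween-20, preformed 30 min, then compound 30 min at room temperature; top concentration 110uM. AlphaScreen streptavidin donor/nickel chelate acceptor beads (10 ug/mL final), 20 min dark, signal read.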
JMJD2A Tudor inh = qHTS Assay for Inhibitors of JMJD2A-Tudor Domain; Potency, µM (top dose mostly 114 µM), for the others: at the top dose activity change, negative = inhibition, most hits filed as inhibitors; AlphaScreen JMJD2A-Tudor / H3K4me3 peptide binding; AID 504339, 2011; Lysine-specific demethylase 4A (Homo sapiens), O75164; 4.4% of 390,000 active; note: potency is the fitted concentration of half-maximal effect; % is set by controls: 0 for no effect and ±100 for the full control effect; nearly all actives have a fitted effect of over 50% in size
CtBP-E1A inh = qHTS Assay for Inhibitors of the CtBP/E1A Interaction. CtBP / adenovirus E1A interaction (AlphaScreen). AlphaScreen GST-E1A/His-CtBP binding, 1536-well; stronger effect = lower value. activity change, % (test concentration not listed). 0.49% of 340,000 active. AID 651724, 2012; in the data active = activity change below about -65%; inconclusive = mostly about -30% to -63%; note: % is set by controls: 0 for no effect and ±100 for the full control effect
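Homogeneous bead-based format: GST-tagged E1A captured on glutathione donor beads, His-tagged CtBP on nickel acceptor beads; compounds precede bead addition by 2 h at 37 °C.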
G9a inh = qHTS Assay for Inhibitors of Histone Lysine Methyltransferase G9a. G9a H3K9 monomethylation, AlphaScreen, 2 h. 8.8% of 350,000 active. Potency, µM (highest dose often 102 µM), for the others: at the top dose activity, negative = inhibition, hits mostly inhibitors. Histone-lysine N-methyltransferase EHMT2 (Homo sapiens), Q96KQ7; note: potency is the fitted concentration of half-maximal effect; % is set by controls: 0 for no effect and ±100 for the full control effect; nearly all actives have a fitted effect of over 75% in size
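Methyltransferase reactions run at room temperature for 2 h (20 nM enzyme, 500 nM biotin-H3K9 peptide, 20 uM SAM) after a 15 min compound preincubation; product detected by AlphaScreen beads and anti-H3K9me1 antibody.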
Six1-Eya2 inh = qHTS Assay for Inhibitors of the Six1/Eya2 Interaction. Homeobox protein SIX1 (Homo sapiens) + Protein phosphatase EYA2 (Homo sapiens), …. AlphaScreen GST-Six1/His-Eya2 binding, biochemical; stronger effect = lower value. activity change, % (test concentration not listed). 0.56% of 360,000 active; in the data active = activity change below about -65%; inconclusive = mostly about -30% to -63%; note: % is set by controls: 0 for no effect and ±100 for the full control effect
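Homogeneous AlphaScreen proximity assay pairing GST-Six1 with His-tagged Eya2 (added as 5X mix: 250 nM and 500 nM) in 50 mM Tris pH 8.0, 300 mM NaCl, 1 mM TCEP. Glutathione donor and nickel acceptor beads; 1 h, 37 °C, dark.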
The depositor's hits bear a star; ? = inconclusive; / = no result given; [ ] = dose if it differs, or a comment. Unless noted, calls come from the whole dose curve; as a rule, active = well fitted inhibition curve with a large enough effect; inconclusive = small, poorly fitted or top-dose-only effect; inactive = no such curve, though single readings can be large or run the other way.

SMILES	HP1b binding inh	BAZ2B inh	JMJD2A Tudor inh	CtBP-E1A inh	G9a inh	Six1-Eya2 inh
Cc1ccc(SCC(=O)Nc2ccc3oc(-c4cccc(Cl)c4)nc3c2)cc1	28.7%	2.1%	-11.9%	/	-6.0%[59 µM]	/
O=C(O)[C@@H]1CCCN1C(=O)CCc1c[nH]c2ccccc12	30.8%	4.9%	-18.5%	0.2	-5.7%	3.1
COCCNC(=O)C1(C)CCCN(C(=O)c2ccc(C(F)(F)F)cc2)C1 (centres undefined)	/	/	/	0.8	/	3.8
C=CCn1c(-c2sc3nc(C)cc(C)c3c2N)n[nH]c1=S	51.7%	-16.6%	39.8µM*	-0.1	7.94µM*	-17.0
COCCN(C(=O)COC(=O)COc1ccc(Cl)c(C)c1)c1c(N)n(Cc2ccccc2)c(=O)[nH]c1=O	16.8%	-3.4%	-19.9%	5.8	39.8µM*	6.3
CN(CC(=O)Nc1cccc(C(F)(F)F)c1)C1=NS(=O)(=O)c2ccccc21	29.0%	/	0.7%	-0.1	/	-23.0
S=c1sc2c(Cl)ncnc2n1-c1ccccc1	25.9%	-22.6%	1.0%	/	44.7µM*	?
O=C(N/C(=C\c1ccc(-c2ccccc2)o1)C(=O)N1CCOCC1)c1ccccc1	-24.1%	-32.3%	56.2µM*	-11.7	50.1µM*	-24.2
N#Cc1ccc(S(=O)(=O)N2CCN(C(=O)[C@@H]3CCCN3C(=O)c3cccs3)CC2)cc1	29.8%	9.6%	-5.7%	-3.1	/	8.4
CCOC(=O)N1CCN(C(=O)C2CCN(Cc3cccc(OCc4ccccc4)c3)CC2)CC1	?	?	2.24µM*	11.3	14.1µM*	5.3
CCOC(=O)N1CCC(N2Cc3cccc(C(=O)NCC4CCN(CC(C)C)C4)c3C2=O)CC1 (centres undefined)	10.5%	9.3%	-15.5%	1.3	50.1µM*	-0.6
O=[N+]([O-])c1ccc(CN2CCN(c3ccccc3Cl)CC2)o1	?	50.1µM*	22.4µM*	4.7	28.2µM*	0.1
CC(=O)OC1CC(OC(C)=O)[C@]2(C)C(CC(OC(C)=O)[C@@]3(C)C4=CC(=O)OC(c5ccoc5)[C@]4(C)CCC32)C1(C)C (some centres undefined)	/	/	/	/	-29.3%[2.33 µM]	/
CCOC(=O)Cc1ccc(NC(=O)N2CC(C)Oc3ccc(Cl)cc32)cc1 (centres undefined)	57.8%	-3.0%	3.6%	/	-22.7%[59 µM]	/
COCCNC(=O)C1CCCN(C(=O)c2cc(C)nn2C(C)(C)C)CC1 (centres undefined)	/	/	/	0.8	/	12.1
COc1ccc(C(=O)Nc2cc3c(cc2C(=O)O)OCCCO3)c(OC)c1	0.0%	-0.3%	-7.7%	-1.6	18.4%[59 µM]	-4.2
CC(CN1CCN(C/C=C/c2ccccc2)CC1)c1ccccc1 (centres undefined)	-8.5%	?	12.6µM*	1.4	-3.3%[0.501 µM]	-0.8
CCCCOC(=O)Nc1ccc(C(C)C)cc1	151.2%	114.2%	107.9%	21.0	23.2%[59 µM]	31.8
CCN1CCN(C(=O)C2CCN(S(=O)(=O)c3ccc4c(c3)NC(=O)C(C)S4)CC2)CC1 (centres undefined)	22.8%	-1.6%	1.5%	-6.7	-2.1%[0.0925 µM]	11.8
COC(=O)C(C)Oc1ccc2c(c1)O/C(=C\c1ccco1)C2=O (centres undefined)	-9.2%	?	50.1µM*	9.6	11.2µM*	-10.8
O=C(COC(=O)CCCOc1ccc(Cl)cc1Cl)Nc1cccc(Cl)c1	78.4%	19.5%	26.4%	43.8	68.9%[59 µM]	14.1
COCCN=c1scc(-c2cccs2)n1/N=C(\C)c1ccco1	?	10µM*	50.1µM*	-5.3	31.6µM*	?
O=C(CN1CCN(c2ccccc2)CC1)c1ccc2cc[nH]c2c1	28.1%	13.9%	-12.5%	-15.0	11.2µM*	2.5
CCN(CC)CC(O)Cn1c2ccccc2c2ccccc21 (centres undefined)	15.2%	0.3%	-3.0%	-2.9	13.2%[12.7 µM]	6.3
Cc1cc(C)cc(Oc2ccc(N)cc2)c1	-25.4%	?	?	-19.1	-50.5%[59 µM]	-12.9
CCN(CC)c1cc(C)c2cc(NC(=O)/C=C/c3cc(OC)c(OC)c(OC)c3)ccc2n1	-8.3%	?	?	/	?	/
